A number with no mark means an inactive call.
Compound: C#CCNC(=O)CCSSCCC(=O)NCCc1ccc(C=O)c(C=O)c1
Assay: lysine labeling ratio R10:1 (500 µM / 50 µM probe), SILAC-ABPP in living cells; higher = lower intrinsic lysine reactivity toward the probe, active = 2 or less
Details: HeLa; probe concentrations 500 vs 50 µM
Procedure, shortened: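 Each lysine carries an R value: the filtered median of MS1 peptide ratios of high probe to low probe, with the median then taken over forward and reverse replicates. These came from living SILAC light and heavy HeLa cells in PBS at room temperature labelled with an alkyne-tagged, disulfide-linked lysine probe at 500 µM or 50 µM, in forward and reverse swaps. The lysates were mixed, clicked to biotin-azide, trypsin-digested, captured on neutravidin, released by DTT, alkylated and run by LC-MS/MS on a TIMS-TOF Pro. The highest value allowed is 20.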

Sequence of UniProt P17844 (P17844 whole entry): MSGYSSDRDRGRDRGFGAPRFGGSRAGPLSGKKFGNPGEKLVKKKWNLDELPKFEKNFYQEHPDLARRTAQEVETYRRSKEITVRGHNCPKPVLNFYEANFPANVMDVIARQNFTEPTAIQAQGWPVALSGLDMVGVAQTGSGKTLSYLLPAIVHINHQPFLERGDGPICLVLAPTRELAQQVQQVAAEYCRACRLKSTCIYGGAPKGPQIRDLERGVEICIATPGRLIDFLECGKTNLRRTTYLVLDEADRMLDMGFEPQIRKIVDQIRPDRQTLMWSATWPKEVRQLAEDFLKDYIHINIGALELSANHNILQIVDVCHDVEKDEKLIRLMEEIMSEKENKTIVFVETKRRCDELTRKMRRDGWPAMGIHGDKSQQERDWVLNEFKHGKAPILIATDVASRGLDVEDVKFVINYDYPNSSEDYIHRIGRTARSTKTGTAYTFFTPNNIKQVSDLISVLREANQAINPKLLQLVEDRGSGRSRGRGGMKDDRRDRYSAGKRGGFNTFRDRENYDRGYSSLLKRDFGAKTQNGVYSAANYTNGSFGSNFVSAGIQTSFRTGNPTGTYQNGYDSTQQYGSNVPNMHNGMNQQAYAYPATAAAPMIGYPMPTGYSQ
Sequence of UniProt Q9Y490 (Q9Y490 whole entry): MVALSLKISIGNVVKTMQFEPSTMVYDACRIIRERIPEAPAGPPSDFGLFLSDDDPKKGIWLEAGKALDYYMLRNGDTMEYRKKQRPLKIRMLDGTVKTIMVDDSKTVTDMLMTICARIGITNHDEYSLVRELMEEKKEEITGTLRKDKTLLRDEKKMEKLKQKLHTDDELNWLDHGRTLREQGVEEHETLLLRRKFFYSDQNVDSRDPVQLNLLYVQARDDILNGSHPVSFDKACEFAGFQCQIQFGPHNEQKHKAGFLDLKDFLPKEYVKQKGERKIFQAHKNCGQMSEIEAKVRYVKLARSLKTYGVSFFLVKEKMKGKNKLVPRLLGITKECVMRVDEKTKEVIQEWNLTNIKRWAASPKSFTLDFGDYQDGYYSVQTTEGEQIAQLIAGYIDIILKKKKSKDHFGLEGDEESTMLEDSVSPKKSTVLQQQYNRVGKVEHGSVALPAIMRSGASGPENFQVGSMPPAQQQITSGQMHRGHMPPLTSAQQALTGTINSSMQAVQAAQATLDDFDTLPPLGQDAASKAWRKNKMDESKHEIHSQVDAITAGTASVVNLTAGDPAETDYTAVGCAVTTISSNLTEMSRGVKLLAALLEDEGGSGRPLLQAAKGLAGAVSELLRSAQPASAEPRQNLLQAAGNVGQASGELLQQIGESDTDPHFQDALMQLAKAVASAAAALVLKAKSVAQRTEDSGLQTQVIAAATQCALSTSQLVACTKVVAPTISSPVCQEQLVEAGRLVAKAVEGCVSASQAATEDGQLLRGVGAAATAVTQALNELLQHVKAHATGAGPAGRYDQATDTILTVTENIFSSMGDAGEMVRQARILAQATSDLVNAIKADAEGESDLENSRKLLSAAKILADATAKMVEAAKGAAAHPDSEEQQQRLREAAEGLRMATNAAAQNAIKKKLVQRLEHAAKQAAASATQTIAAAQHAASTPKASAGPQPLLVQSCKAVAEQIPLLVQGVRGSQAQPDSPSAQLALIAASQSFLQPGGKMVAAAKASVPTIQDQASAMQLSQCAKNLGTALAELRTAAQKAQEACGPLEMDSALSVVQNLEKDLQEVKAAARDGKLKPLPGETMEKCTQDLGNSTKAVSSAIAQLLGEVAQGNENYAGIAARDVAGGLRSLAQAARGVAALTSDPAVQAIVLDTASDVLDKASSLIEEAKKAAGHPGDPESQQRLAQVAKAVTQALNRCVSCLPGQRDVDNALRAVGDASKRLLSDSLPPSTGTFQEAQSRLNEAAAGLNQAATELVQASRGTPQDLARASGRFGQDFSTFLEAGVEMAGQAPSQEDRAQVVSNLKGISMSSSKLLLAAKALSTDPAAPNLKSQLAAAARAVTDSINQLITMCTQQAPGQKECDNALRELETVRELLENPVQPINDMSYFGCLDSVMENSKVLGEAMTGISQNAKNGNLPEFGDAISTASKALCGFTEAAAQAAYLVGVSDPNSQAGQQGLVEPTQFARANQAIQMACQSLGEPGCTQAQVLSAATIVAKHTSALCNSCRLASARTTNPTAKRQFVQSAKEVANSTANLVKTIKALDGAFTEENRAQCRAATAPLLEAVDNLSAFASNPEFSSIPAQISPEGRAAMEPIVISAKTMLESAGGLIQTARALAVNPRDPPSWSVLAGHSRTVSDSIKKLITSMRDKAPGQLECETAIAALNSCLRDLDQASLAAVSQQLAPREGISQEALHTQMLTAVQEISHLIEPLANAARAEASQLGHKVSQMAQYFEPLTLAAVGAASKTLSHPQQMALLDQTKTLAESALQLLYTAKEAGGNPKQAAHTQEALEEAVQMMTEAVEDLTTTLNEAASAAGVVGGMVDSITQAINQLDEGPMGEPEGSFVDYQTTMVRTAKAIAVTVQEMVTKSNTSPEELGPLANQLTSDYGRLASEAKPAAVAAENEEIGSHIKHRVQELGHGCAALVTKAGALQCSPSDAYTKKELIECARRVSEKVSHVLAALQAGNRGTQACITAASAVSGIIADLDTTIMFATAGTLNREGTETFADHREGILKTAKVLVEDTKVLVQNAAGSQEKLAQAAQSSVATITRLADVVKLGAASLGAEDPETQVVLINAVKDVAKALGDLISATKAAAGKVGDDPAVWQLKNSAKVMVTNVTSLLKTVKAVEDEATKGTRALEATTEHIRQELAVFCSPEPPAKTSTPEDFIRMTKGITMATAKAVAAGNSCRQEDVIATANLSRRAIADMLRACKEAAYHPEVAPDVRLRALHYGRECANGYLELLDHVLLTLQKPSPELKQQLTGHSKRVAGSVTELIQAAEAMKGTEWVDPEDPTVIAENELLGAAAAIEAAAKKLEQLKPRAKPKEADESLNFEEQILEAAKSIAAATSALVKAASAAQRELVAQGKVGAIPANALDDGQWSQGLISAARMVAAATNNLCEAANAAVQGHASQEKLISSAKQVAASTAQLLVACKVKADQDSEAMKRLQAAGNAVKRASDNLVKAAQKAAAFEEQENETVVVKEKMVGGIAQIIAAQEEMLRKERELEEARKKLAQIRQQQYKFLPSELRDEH
Sequence of UniProt P22234 (P22234 whole entry): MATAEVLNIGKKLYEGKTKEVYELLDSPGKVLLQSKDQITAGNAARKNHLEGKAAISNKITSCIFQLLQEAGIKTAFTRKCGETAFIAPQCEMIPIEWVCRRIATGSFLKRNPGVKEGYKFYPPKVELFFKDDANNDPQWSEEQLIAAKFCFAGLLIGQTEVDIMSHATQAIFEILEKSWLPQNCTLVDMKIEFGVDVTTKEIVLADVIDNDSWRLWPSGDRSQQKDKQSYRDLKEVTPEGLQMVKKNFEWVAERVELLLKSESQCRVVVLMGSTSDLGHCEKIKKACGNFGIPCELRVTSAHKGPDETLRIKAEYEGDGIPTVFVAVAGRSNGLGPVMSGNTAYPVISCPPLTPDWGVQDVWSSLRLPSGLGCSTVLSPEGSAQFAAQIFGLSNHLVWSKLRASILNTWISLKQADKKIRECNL
Sequence of UniProt P19022 (P19022 whole entry): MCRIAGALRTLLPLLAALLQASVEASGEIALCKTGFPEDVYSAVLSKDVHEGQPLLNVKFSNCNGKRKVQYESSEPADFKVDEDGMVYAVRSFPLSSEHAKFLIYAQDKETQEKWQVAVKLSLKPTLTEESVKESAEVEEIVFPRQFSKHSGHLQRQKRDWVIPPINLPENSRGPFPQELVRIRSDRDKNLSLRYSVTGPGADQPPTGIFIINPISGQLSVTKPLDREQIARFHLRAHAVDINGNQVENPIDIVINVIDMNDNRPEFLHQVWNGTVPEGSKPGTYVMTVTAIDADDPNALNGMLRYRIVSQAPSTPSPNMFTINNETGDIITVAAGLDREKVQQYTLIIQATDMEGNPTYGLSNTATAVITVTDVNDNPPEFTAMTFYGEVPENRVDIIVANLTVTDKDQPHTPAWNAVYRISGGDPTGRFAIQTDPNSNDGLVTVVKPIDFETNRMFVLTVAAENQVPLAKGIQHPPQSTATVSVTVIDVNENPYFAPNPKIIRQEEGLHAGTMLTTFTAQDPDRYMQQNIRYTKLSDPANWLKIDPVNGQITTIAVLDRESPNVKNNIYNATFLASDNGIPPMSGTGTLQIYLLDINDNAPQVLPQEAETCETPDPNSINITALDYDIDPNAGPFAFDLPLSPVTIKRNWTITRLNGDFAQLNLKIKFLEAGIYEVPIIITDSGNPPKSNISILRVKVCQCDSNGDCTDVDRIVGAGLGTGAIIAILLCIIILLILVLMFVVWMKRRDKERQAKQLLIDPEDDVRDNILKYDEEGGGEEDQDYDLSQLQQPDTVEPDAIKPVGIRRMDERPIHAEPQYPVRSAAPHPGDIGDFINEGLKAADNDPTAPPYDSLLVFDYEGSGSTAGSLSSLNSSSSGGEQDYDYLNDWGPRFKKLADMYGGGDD
Sequence of UniProt P05783 (P05783 whole entry): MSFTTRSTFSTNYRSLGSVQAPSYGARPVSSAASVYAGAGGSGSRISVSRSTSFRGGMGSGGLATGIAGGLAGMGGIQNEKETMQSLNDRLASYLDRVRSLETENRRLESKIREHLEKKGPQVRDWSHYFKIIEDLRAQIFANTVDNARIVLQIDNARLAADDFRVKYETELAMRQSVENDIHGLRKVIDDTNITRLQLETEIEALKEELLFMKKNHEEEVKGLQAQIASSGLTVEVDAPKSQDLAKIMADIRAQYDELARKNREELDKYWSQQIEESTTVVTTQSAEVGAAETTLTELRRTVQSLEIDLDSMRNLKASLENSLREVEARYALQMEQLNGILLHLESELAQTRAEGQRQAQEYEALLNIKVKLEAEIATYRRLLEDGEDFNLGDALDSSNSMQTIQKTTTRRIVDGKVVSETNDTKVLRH
Sequence of UniProt P62937 (P62937 whole entry, looked up): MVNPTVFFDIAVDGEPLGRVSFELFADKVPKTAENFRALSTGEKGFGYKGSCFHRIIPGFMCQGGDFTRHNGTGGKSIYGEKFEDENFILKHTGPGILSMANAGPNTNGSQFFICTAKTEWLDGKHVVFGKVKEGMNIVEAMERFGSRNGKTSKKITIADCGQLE

Row | Target | lysine labeling ratio R10:1
1 | HMGN2 (lysine site: K18) (UniProt P05204) | 2.09
2 | CDH2 (lysine site: K448) (UniProt P19022) | 3.81
3 | UniProt Q16352 (lysine site: K290) | 1.71 (active)
4 | FN1 (lysine site: K2072) (UniProt P02751) | 9.06
5 | PDIA4 (lysine site: K145) (UniProt P13667) | 0.551 (active)
6 | FRAS1 (lysine site: K1628) (UniProt Q86XX4) | 3.34
7 | ITGB5 (lysine site: K519) (UniProt P18084) | 0.882 (active)
8 | KRT18 (lysine site: K247) (UniProt P05783) | 7.86
9 | PPIA (lysine site: K133) (UniProt P62937) | 2.46
10 | DDX5 (lysine site: K236) (UniProt P17844) | 2.34
11 | IGF1R (lysine site: K469) (UniProt P08069) | 3.98
12 | FAT4 (lysine site: K2221) (UniProt Q6V0I7) | 4.75
13 | TLN1 (lysine site: K1544) (UniProt Q9Y490) | 1.54 (active)
14 | CD99L2 (lysine site: K86) (UniProt Q8TCZ2) | 3.94
15 | ATAD3B (lysine site: K104) (UniProt Q5T9A4) | 0.547 (active)
16 | UniProt P62333 (lysine site: K298) | 1.53 (active)
17 | MSN (lysine site: K514) (UniProt P26038) | 3.78
18 | PLS3 (lysine site: K52) (UniProt P13797) | 2.05
19 | FLNA (lysine site: K1294) (UniProt P21333) | 2.32
20 | KPNB1 (lysine site: K867) (UniProt Q14974) | 1.36 (active)
21 | UniProt Q6NZI2 (lysine site: K260) | 4.28
22 | UniProt O00487 (lysine site: K154) | 0.527 (active)
23 | GPI (lysine site: K366) (UniProt P06744) | 2.81

Row | Target | lysine labeling ratio R10:1
24 | APP (lysine site: K522) (UniProt P05067) | 5.65
25 | UniProt Q5XKE5 (lysine site: K350) | 4.43
26 | UniProt Q15149 (lysine site: K3849) | 8.61
27 | NEGR1 (lysine site: K84) (UniProt Q7Z3B1) | 1.36 (active)
28 | PRCP (lysine site: K228) (UniProt P42785) | 2.59
29 | KTN1 (lysine site: K543) (UniProt Q86UP2) | 5.74
30 | CD82 (lysine site: K114) (UniProt P27701) | 0.977 (active)
31 | DDX5 (lysine site: K375) (UniProt P17844) | 2.45
32 | PAICS (lysine site: K261) (UniProt P22234) | 0.93 (active)
33 | BTN2A1 (lysine site: K101) (UniProt Q7KYR7) | 2.46
34 | DSG2 (lysine site: K362) (UniProt Q14126) | 1.02 (active)
35 | MYH9 (lysine site: K1828) (UniProt P35579) | 2.77
36 | UniProt P17612 (lysine site: K48) | 1.56 (active)
37 | SPTBN2 (lysine site: K1909) (UniProt O15020) | 1.63 (active)
38 | LAMB1 (lysine site: K1368) (UniProt P07942) | 1.59 (active)
39 | BASP1 (lysine site: K143) (UniProt P80723) | 3.54
40 | NUMA1 (lysine site: K1667) (UniProt Q14980) | 0.807 (active)
41 | PSMC3 (lysine site: K372) (UniProt P17980) | 2.19
42 | PSMA3 (lysine site: K65) (UniProt P25788) | 1.97 (active)
43 | TLN1 (lysine site: K687) (UniProt Q9Y490) | 3.61
44 | NSUN2 (lysine site: K28) (UniProt Q08J23) | 2.49
45 | ITGAV (lysine site: K233) (UniProt P06756) | 2.51
46 | HDGF (lysine site: K197) (UniProt P51858) | 2.54

Source: the supplement of paper PMC11001985
